# Source: the supplement of paper PMC3334620
# Whole data set: some 33,000 sequences, median “E-score (-0.5 to 0.5)” near -0.016, cut for the highest 2% near 0.31. Only a selection was taken, and the highest values are over-represented in it overall.
# Target: Cst6 (UniProt P40535)
# Experiment: PBM E-score (8-mer binding enrichment) (E-score (-0.5 to 0.5)); higher = stronger / more preferred TF binding
# Conditions: protein concentration: 200 nM; construct: GST-DNA-binding domain
# Protocol: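 Universal 'all 10-mer' protein binding microarrays (Agilent AMADID 015681) probed with GST-tagged S. cerevisiae TFs (full-length or DBD) made by in vitro transcription/translation (PURExpress), about 100-200 nM. Bound TF was detected with fluorescent anti-GST. Each ungapped 8-mer (which stands for itself and its reverse complement) is scored by the PBM enrichment score (E-score), a modified Wilcoxon-Mann-Whitney statistic from -0.5 to +0.5, computed with the Universal PBM Analysis Suite. Scale: above 0.35 generally sequence-specific binding.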
# Chain of UniProt P40535 (P40535 whole entry): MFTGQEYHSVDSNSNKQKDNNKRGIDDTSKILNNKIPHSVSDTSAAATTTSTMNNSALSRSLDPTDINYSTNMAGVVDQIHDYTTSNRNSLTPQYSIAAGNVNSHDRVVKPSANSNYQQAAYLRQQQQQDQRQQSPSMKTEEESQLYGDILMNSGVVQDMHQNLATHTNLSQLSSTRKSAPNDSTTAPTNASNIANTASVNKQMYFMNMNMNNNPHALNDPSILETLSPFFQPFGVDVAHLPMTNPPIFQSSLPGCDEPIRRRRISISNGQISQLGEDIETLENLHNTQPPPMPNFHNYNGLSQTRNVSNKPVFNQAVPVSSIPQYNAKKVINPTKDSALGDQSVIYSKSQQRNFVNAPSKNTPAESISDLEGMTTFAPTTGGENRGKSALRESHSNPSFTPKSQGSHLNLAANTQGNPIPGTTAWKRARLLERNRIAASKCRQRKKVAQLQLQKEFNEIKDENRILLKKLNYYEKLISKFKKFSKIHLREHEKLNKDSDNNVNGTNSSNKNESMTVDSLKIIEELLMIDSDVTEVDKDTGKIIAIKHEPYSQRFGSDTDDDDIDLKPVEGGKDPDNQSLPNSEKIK
row,Sequence,PBM E-score
1,AGCATCAC,0.0541
2,GATACGTA,0.332
3,ACCGGTGC,-0.105
4,TTCTGCAA,0.138
5,GTGCGGAA,-0.0138
6,ACAAGCGT,0.0465
7,GCTTGATA,0.162
8,CAGCTCTC,-0.172
9,ATCTGGAA,0.184
10,TCATAACA,0.311
11,CAAACTAG,-0.195
12,AGCGGCGC,0.107
13,GACGTAGC,0.166
14,ATAATTAC,0.349
15,GACATCAC,0.431
16,GAGATTAA,0.0823
17,AAGACGTA,0.215
18,AGTAATGA,0.247
19,CCGATGTA,-0.0196
20,AATGAGCG,0.139
21,ATTGCGTC,0.34
22,TCTTCACA,0.113
23,CAGACGCA,-0.0613
24,ATTTCGAG,0.0911
25,TCTGGCCA,-0.0762

row,Sequence,PBM E-score
1,CCGTATGC,0.0167
2,TATTTTAA,0.259
3,GGACGTAA,0.279
4,ATTGTTAC,0.348
5,AAGGTGAC,0.243
6,ATTACGGC,0.266
7,ACGCGATG,0.122
8,TACCGTCA,0.345
9,TCGAACCA,-0.0349
10,CCGGCATA,-0.15
11,CGTACGGA,0.168
12,CAACACTG,0.0167
13,CTGGGACA,-0.219
14,GATGAGAC,0.0611
15,GACCTTAA,-0.0362
16,ACGATCAA,0.135
17,AACGGCAG,0.134
18,AATCGTCC,-0.00977
19,AATTAATC,0.197
20,AAGTCTGC,-0.226
21,AAAATGAT,0.298
22,GGCTACAC,-0.0907
23,ACTCGTCC,-0.094
24,GGACATAA,0.0407
25,ATACGTAA,0.463

row,Sequence,PBM E-score
1,CTAGTGAC,0.234
2,CTGCGTTA,-0.204
3,CGTCAGAC,0.287
4,ATATCATG,0.19
5,GTGACGCA,0.471
6,CAACGTAA,0.329
7,AGTGGCGC,0.00481
8,AGCGGCAT,0.273
9,AATTGCCC,-0.055
10,CGTATGAA,0.319
11,CATCATAA,0.291
12,CCTGACAC,0.029
13,CGTCATCA,0.487
14,AGACGCCA,-0.108
15,ATCTCATG,-0.00941
16,AGTCTAGA,-0.124
17,CATATAAG,0.146
18,CGTGACGC,0.436
19,CTCTGAAA,-0.0419
20,CAATGACG,0.469
21,CGTGAGAG,-0.269
22,AAATTCGT,0.306
23,CATCGCCA,0.0609
24,CTGCCGTA,0.0163
25,CTCAGACC,-0.22

row,Sequence,PBM E-score
1,ACCGGTCA,-0.0152
2,CTAACGTC,0.356
3,CGGAGAAA,-0.0341
4,AGTACCTA,0.00893
5,GACAGAAA,0.311
6,ACGCCGTG,0.383
7,AAGAAAGT,0.153
8,CAGTTTTA,0.00126
9,ACAAGGCG,0.223
10,AATCATGT,0.139
11,ACGTCATC,0.497
12,CACGTAAA,0.181
13,GGTGGCGA,-0.11
14,AGATGACT,0.0398
15,ATATATAA,0.324
16,CAGTGACG,0.435
17,CGCCTCAC,0.135
18,AGTGACGG,0.301
19,TGCTAGCA,0.0927
20,ACGGCGTA,0.358
21,CGGTGCAA,-0.202
22,TCCACCAA,-0.117
23,CGGCGCGA,0.35
24,AACGCAAG,0.00296
25,ACGAGTAA,0.141

row,Sequence,PBM E-score
1,AACAAGTT,0.0438
2,GTACCAGA,-0.199
3,AGGAGCCT,-0.209
4,AGACATAA,0.0351
5,AAAAAAAG,0.211
6,CAACGGCA,0.094
7,AAAAGTGG,0.112
8,CAAACCTG,0.0584
9,CACGTTAA,0.0603
10,ATCACGTA,0.344
11,ATCATTAG,0.19
12,AATCATTA,0.28
13,CCAGAAGG,-0.0896
14,AATATATA,0.239
15,CGTAATGC,0.365
16,AATAATAC,0.197
17,AGGTTCCA,-0.124
18,AAAGGGGC,-0.196
19,AACGGCAT,0.346
20,ACGGTGAG,-0.0622
21,CGTCACAA,0.4
22,AGGGCATC,-0.0843
23,GCCTTAAA,0.151
24,AGCGTCAA,0.269
25,AATAATTG,0.121

row,Sequence,PBM E-score
1,GAAACCTA,-0.148
2,CTATGACC,0.193
3,GAGTTTGC,-0.0936
4,AGCCGCGC,0.18
5,TAGCAGAA,0.107
6,TCGTCACA,0.368
7,ACATCACT,0.401
8,CTTACGCC,0.193
9,CTATTTAA,-0.0505
10,ATTTCATG,0.00873
11,GGATTGCA,0.0154
12,ACAAAAGT,0.164
13,CTACGTCC,-0.0878
14,AAATTATA,0.278
15,ATCATCAC,0.341
16,TATCATAA,0.144
17,CAATTACG,0.346
18,GTTTTAAA,0.196
19,AAGCTTTC,0.0818
20,ATGTTTCG,0.263
21,AGCATGCA,-0.103
22,CGCGGCAA,0.134
23,CAGATTGC,-0.0228
24,AACGGTTG,0.0747
25,CATAGAGG,-0.0937

row,Sequence,PBM E-score
1,CCAATGAC,0.314
2,AAGGTAGC,-0.198
3,ATCGCCTA,-0.115
4,ATCACGTG,0.135
5,AGCCTTAT,-0.0913
6,CAAACCTC,-0.272
7,ACACCAAA,0.212
8,AATTGGCG,0.198
9,ACGGCACC,0.391
10,CCTAACAG,0.00445
11,ATATGTCC,0.121
12,CAGTGCAA,0.0823
13,AAATTAAT,0.248
14,TAAATTAA,0.127
15,ATAATCAG,0.106
16,CAGTGACC,-0.0895
17,CATGACCA,0.0978
18,ACGTACGT,0.311
19,CATCATAG,0.326
20,CATACGCA,0.147
21,CCGTCAAG,-0.129
22,AGTATGGG,-0.162
23,GTGACGGA,0.352
24,CTTACGTC,0.421
25,CGAATGAC,0.348

row,Sequence,PBM E-score
1,CTAAATTA,0.262
2,CACCGCAG,-0.116
3,ACCCCCCC,-0.357
4,GCACTAAC,-0.119
5,CCTGACGA,0.182
6,CGCGGCGC,0.372
7,GACGGCAC,0.23
8,AGTCACTA,0.209
9,CTACGTAG,0.137
10,CCGTTGCG,0.0674
11,TGTCACAA,0.254
12,CCTAGCGA,-0.296
13,AAATGATT,0.294
14,GTACGCAA,0.0898
15,GCGCGTAA,0.224
16,ATGCGTCG,0.0508
17,AGTCCCTG,-0.223
18,TAATGATA,0.387
19,GAGTGACA,0.287
20,GTCATAGA,0.411
21,CTCATCAA,0.134
22,CCTCATCC,-0.272
23,AAAATAAT,0.302
24,AAACGGCT,0.105
25,GGCATCAA,0.0768

row,Sequence,PBM E-score
1,AAGTCATA,0.283
2,ACGTAAAA,0.354
3,AGACGTTA,0.0355
4,CATAATTC,0.203
5,CTGACGTC,0.482
6,GTAATGAC,0.377
7,GCTGATAC,-0.0819
8,AATGATAG,0.174
9,ATAATGAG,0.0695
10,AGGCGCCG,0.325
11,CGACCTCA,0.0422
12,ACGACGAC,-0.0559
13,AGAGGTAA,-0.119
14,ACGCGTAA,0.129
15,CACCGTCC,-0.173
16,AGAGGATC,-0.18
17,CATATTAA,0.234
18,CTGACGCA,0.332
19,TAAGAACA,0.312
20,CAATATCA,0.126
21,CATTCCAG,-0.0492
22,CTAATGGA,-0.085
23,TCATCACA,0.252
24,ACCCCTTG,-0.33
25,GTTCGTCA,0.269

row,Sequence,PBM E-score
1,GGGGTAAA,0.0414
2,CAACGTCG,0.0638
3,ATATTACG,0.415
4,GCGCCGAA,0.132
5,ATGTCGCA,-0.0497
6,ACTAATTA,0.351
7,AGAAAATG,0.0622
8,CGACCCCG,-0.235
9,GCACGGCC,0.23
10,AGGGGCCC,-0.101
11,TCGTCAAA,0.195
12,ATCCGTGA,-0.0022
13,ATGACGTA,0.498
14,AAATTATT,0.314
15,CACGGCGC,0.357
16,GAATGTCA,0.206
17,ATTTTACG,0.316
18,CTCTTAAA,0.112
19,AATATAAT,0.156
20,GGCGTCAC,0.431
21,AGGATGAC,0.208
22,AGGGCACT,-0.0161
23,AATGTAAC,0.0559
24,ACGCCCGT,-0.0034
25,AGCGCGGC,0.115

row,Sequence,PBM E-score
1,ATACAGAC,0.128
2,AAATGATA,0.304
3,GCTCCGCC,-0.185
4,CAGCGTCA,0.279
5,ATATGCAC,0.0769
6,GGAAATCA,0.0954
7,CTCATAGA,0.0631
8,CCAGGGCC,-0.39
9,GACGTGAA,0.142
10,CTCAAAAC,0.175
11,TAATAAAA,0.316
12,ACGTAAGC,0.381
13,CCGTCACG,0.176
14,AGGACTGG,-0.203
15,AATGCACG,0.0682
16,ACCGACGA,-0.0237
17,CGAATGAA,0.0688
18,GCTGTCAC,0.0464
19,ATGGAGCA,0.0798
20,CCTCACAG,-0.0712
21,CTTGACGC,0.214
22,AACGGCAC,0.343
23,AACGCCGA,0.23
24,CCTGTGGC,-0.117
25,ACAGGCCA,-0.202

row,Sequence,PBM E-score
1,CTCAGGCC,-0.258
2,TGTGGAAA,0.186
3,GCATAACA,0.124
4,GCATTAAA,0.163
5,CCGGATTC,-0.172
6,AGAACCGA,-0.127
7,CTCCGATA,-0.203
8,ACAGGGTC,-0.231
9,AGCTATCG,-0.106
10,AACGCACG,0.179
11,ATTATGGC,0.0901
12,ATGAGGTA,0.312
13,CTGTAATA,0.108
14,ATTTATTA,0.357
15,CTACGTAA,0.451
16,AAATATGA,0.239
17,CCAGCTCC,-0.29
18,AATTACGA,0.286
19,TTACGGAA,0.178
20,AAGTGACA,0.357
21,CTTTGTTC,0.126
22,ATCGTCTC,-0.0844
23,ACAAGTAA,-0.0276
24,ATAGTGAC,0.392
25,CTTAATGC,0.142

row,Sequence,PBM E-score
1,ATTGAGCG,-0.0477
2,TACTAATA,0.222
3,TAACTGTA,0.032
4,ATGATTAG,0.158
5,GAAGAACC,-0.119
6,GGAACGCA,-0.112
7,ACCGGGTG,-0.19
8,ATGGATAC,-0.0649
9,AGGTCCAT,-0.0689
10,CAGACGTC,0.113
11,ACCTCTCA,-0.0889
12,GAGCCAGC,-0.299
13,AGGGCGTG,-0.115
14,GCAATTTA,0.151
15,ATCGTCAA,0.223
16,CGACGTCA,0.491
17,AGCGCCGA,0.00204
18,AGACGTAG,-0.133
19,GATATTAA,0.201
20,ATGTGGGC,-0.068
21,GCATCACC,0.231
22,ACGTGACG,0.451
23,CGATGACA,0.383
24,AGACCTCA,0.022
25,GACACCAC,-0.0664

row,Sequence,PBM E-score
1,CACCTCGA,0.119
2,TGATGACA,0.368
3,CCATTCTA,-0.0992
4,ACGCCGCA,0.336
5,ACCGTCAT,0.418
6,AATTAATG,0.174
7,GTCTTAAC,0.14
8,AGACGGCC,-0.214
9,CAGGGCGA,-0.00562
10,GTACATAA,0.085
11,CGTCACTC,0.445
12,AGGACGCC,-0.147
13,CAGATGAC,0.383
14,CGTTGTCC,0.126
15,AGTGACGC,0.438
16,GAAATTAA,0.334
17,AATACGTA,0.344
18,GCCAAAAC,0.00644
19,CCGGCGTA,-0.134
20,ATTACAAC,0.226
21,CAGAGGAG,-0.0824
